Results as given in the supplement of paper PMC11732987, “Enantioselective OTUD7B fragment discovery through chemoproteomics screening and high-throughput optimisation” (Communications Chemistry, 2025).

What was measured:
Experiment in all cases: log2 ratio of Biotin-Ahx-Ub-VS probe labelling (fragment/DMSO); higher = less target engagement (more negative = stronger competition), active = hit call of the paper (q ≤ 0.05, log2 ratio ≤ -1)
Conditions in all cases: compound concentration: 200 uM; treatment time: 3 h
[1] = biological target: T1, USP19 (UniProt O94966)
T1 sequence (whole entry): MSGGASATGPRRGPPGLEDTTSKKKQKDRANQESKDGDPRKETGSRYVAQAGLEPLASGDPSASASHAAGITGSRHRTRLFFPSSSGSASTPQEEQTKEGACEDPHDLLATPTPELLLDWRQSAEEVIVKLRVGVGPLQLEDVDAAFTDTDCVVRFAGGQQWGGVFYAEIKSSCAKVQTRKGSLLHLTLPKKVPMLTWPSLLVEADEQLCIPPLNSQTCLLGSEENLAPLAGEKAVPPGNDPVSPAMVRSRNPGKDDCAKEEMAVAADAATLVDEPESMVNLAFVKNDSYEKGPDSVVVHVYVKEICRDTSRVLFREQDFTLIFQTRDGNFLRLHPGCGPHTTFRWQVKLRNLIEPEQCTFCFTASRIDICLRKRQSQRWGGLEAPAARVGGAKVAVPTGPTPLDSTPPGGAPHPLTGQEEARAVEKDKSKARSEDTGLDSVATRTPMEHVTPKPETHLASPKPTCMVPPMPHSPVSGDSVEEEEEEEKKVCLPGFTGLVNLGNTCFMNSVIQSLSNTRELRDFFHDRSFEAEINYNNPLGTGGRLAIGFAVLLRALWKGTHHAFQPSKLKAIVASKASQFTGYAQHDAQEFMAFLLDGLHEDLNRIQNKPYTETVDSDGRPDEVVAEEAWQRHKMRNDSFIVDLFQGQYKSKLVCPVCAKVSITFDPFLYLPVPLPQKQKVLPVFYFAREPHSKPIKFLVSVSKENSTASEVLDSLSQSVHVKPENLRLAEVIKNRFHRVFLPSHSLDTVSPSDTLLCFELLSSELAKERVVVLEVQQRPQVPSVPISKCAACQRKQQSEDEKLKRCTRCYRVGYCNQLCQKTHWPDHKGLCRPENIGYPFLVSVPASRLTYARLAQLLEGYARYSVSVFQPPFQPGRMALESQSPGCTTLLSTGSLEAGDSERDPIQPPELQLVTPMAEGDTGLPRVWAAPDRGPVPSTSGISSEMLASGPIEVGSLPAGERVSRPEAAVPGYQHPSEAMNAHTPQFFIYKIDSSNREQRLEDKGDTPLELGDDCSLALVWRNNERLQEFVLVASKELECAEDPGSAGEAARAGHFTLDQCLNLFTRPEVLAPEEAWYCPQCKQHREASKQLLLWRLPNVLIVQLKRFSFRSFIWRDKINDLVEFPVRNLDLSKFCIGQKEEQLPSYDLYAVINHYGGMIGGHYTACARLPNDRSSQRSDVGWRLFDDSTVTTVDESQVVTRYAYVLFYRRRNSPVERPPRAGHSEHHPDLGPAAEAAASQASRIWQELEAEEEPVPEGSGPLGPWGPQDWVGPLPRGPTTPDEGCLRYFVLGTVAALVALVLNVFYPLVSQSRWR
How it was run: (§1)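 Triplicate samples of HEK293T lysate, 495 µg each, received fragment at 200 µM or vehicle for 3 h, followed by Biotin-Ahx-Ub-VS (0.5 µM final) for 1 h. After NeutrAvidin enrichment of labelled DUBs and LysC/trypsin digestion, peptides were run by diaPASEF LC-MS/MS. The values are average log2 fragment/vehicle ratios from global-median-normalised Spectronaut label-free quantities, tested by unpaired t-test on proteins having ≥2 unique peptides.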

[2] = biological target: T2, USP22 (UniProt Q9UPT9)
T2 sequence (whole entry): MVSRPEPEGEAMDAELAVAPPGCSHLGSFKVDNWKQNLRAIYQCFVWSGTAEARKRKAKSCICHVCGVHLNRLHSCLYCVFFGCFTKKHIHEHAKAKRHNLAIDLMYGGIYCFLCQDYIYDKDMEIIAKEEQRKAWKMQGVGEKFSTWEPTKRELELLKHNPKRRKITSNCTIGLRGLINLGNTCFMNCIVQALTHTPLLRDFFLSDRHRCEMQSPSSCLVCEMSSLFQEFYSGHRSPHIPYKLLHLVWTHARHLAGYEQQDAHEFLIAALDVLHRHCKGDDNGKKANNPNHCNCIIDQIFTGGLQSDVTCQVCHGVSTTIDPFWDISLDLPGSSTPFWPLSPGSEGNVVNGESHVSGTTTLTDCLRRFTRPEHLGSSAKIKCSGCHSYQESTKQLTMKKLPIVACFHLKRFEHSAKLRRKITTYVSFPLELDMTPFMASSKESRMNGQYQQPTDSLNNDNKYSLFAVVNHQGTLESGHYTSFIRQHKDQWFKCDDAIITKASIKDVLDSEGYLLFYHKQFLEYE
How it was run: as §1

[3] = biological target: USP24 (UniProt Q9UPU5)
Sequence of USP24 (Q9UPU5 whole entry): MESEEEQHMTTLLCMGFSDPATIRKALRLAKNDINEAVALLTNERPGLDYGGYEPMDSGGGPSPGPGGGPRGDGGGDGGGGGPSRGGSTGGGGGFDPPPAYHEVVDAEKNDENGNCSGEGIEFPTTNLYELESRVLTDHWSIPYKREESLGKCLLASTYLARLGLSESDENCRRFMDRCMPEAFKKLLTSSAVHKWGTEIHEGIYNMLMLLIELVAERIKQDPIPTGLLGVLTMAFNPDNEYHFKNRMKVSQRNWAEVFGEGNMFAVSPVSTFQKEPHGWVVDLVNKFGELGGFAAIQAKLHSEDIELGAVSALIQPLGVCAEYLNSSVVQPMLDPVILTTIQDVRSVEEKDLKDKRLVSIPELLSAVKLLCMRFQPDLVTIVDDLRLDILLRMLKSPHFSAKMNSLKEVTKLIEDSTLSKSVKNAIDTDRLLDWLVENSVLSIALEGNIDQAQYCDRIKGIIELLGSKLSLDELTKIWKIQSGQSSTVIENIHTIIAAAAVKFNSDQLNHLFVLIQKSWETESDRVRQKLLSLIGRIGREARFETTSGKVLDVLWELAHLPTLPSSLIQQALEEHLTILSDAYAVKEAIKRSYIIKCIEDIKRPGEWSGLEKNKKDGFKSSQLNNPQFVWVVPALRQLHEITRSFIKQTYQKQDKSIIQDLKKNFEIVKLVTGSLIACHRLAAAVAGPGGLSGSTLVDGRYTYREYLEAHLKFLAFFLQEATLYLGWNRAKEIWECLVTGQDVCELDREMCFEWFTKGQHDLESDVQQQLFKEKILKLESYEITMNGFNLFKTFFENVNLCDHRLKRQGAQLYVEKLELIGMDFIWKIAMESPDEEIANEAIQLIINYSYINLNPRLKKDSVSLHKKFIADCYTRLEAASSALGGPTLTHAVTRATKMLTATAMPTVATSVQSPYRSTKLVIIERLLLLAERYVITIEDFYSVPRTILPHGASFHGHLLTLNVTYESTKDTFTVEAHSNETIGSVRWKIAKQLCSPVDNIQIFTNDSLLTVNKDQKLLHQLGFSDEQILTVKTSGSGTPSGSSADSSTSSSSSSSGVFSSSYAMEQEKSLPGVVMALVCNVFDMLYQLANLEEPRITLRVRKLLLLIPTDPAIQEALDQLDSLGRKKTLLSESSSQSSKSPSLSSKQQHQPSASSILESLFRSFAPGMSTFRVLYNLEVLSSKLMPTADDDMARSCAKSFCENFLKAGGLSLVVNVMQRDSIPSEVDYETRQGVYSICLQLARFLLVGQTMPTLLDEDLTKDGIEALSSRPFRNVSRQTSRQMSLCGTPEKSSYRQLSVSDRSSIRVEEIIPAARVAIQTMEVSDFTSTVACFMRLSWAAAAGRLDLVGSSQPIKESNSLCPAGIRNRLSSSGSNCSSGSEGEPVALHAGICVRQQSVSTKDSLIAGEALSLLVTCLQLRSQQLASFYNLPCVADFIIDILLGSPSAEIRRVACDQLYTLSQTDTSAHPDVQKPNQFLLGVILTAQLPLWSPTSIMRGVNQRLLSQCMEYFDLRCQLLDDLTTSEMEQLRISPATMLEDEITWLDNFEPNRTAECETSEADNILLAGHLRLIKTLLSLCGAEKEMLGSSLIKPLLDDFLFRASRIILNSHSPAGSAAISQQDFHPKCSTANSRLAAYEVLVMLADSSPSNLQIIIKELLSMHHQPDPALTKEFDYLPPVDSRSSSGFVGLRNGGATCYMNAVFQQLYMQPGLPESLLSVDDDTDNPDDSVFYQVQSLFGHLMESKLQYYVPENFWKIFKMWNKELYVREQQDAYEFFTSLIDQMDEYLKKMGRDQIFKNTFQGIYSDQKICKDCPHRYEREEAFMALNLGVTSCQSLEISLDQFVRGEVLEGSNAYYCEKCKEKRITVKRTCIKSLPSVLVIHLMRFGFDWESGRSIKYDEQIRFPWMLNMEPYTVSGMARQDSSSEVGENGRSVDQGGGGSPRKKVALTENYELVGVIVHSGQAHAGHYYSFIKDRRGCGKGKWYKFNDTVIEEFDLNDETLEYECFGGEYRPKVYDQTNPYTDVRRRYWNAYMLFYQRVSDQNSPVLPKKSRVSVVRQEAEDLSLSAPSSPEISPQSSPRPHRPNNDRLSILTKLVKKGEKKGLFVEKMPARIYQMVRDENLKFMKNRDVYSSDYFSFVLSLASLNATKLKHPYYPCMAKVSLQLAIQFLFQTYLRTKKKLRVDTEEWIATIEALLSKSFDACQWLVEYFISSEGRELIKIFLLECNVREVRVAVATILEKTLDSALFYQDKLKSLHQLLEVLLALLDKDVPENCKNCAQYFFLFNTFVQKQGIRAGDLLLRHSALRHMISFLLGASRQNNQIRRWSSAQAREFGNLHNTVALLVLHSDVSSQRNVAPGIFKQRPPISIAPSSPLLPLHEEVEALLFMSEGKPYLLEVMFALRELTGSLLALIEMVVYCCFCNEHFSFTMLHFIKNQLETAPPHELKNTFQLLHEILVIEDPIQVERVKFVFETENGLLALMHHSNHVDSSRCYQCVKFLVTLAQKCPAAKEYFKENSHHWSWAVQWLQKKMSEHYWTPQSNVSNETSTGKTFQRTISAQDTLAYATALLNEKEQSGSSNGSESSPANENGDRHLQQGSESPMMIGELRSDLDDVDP
How it was run: as §1

[4] = biological target: T3, USP25 (UniProt Q9UHP3)
T3 sequence (whole entry): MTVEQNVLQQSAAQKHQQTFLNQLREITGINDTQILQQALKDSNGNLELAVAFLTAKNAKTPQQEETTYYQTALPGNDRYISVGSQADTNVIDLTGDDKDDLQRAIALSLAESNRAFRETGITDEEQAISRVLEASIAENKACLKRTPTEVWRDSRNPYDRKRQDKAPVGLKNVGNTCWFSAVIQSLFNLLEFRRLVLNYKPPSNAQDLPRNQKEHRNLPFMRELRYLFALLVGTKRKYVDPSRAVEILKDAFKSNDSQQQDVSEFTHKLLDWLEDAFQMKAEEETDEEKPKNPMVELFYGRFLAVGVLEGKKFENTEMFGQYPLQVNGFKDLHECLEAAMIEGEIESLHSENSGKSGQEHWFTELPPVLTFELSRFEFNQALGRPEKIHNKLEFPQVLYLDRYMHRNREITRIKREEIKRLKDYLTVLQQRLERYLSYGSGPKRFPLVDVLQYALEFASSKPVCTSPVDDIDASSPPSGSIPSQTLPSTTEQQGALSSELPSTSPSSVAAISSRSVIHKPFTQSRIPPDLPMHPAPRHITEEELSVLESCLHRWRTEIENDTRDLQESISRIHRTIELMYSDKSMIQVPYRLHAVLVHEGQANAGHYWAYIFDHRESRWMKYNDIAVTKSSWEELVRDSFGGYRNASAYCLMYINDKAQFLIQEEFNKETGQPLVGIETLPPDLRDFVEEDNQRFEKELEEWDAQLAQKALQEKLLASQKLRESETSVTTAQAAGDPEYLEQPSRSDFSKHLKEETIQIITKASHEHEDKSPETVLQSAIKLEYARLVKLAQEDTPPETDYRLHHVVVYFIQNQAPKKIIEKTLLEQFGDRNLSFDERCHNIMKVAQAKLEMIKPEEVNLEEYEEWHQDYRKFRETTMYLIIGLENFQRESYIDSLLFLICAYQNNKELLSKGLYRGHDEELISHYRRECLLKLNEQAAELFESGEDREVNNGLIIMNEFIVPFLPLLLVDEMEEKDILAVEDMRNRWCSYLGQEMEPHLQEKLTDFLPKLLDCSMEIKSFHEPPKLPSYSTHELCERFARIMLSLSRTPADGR
How it was run: as §1

[5] = biological target: T4, USP28 (UniProt Q96RU2)
T4 sequence (whole entry): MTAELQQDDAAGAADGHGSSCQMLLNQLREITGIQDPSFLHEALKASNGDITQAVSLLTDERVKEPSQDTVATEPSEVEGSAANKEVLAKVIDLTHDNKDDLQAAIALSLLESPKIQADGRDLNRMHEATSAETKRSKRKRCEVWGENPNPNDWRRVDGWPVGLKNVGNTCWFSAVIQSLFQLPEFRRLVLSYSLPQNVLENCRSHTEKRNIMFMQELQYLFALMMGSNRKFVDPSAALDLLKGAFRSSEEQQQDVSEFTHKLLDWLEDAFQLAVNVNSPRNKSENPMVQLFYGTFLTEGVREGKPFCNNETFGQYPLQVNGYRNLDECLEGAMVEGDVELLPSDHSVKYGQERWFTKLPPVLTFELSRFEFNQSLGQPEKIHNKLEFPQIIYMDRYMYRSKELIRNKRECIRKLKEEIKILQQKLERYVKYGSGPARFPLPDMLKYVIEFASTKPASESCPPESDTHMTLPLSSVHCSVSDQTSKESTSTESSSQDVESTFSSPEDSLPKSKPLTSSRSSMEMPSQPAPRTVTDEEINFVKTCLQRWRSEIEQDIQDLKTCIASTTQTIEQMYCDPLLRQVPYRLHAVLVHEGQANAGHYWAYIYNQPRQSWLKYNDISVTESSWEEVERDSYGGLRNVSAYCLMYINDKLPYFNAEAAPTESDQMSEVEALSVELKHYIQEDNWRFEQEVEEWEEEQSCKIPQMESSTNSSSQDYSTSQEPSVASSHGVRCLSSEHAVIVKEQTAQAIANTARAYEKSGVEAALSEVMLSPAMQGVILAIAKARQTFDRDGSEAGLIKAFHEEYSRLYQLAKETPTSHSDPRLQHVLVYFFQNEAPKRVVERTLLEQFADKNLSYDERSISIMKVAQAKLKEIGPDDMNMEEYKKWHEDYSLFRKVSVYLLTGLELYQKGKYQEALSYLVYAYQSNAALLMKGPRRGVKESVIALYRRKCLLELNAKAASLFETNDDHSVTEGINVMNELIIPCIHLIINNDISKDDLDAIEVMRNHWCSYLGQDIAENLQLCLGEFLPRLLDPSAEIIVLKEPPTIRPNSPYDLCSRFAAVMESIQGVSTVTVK
How it was run: as §1

Measured: log2 ratio of Biotin-Ahx-Ub-VS probe labelling

O=C(CCl)N(C1=CCCCC1)C1CC1
inactive: [1] -0.0989 | [2] -0.481 | [3] -0.573 | [4] -0.226 | [5] -0.185
